KDM5B inh: inhibitors of human KDM5B histone demethylase; Q9UGL1; KDM5B demethylase, FDH-coupled NADH fluorescence (FDH is formaldehyde dehydrogenase); Potency, µM (series often up to 57.7 µM), most hits filed as inhibitors; hit rate 2.6% among 220,000; AID 1347165; active = well fitted inhibition curve with a large enough effect; also: 0% is about no effect; nearly all actives have a fitted effect of over 70% in size
Target sequence (Q9UGL1 whole entry, looked up): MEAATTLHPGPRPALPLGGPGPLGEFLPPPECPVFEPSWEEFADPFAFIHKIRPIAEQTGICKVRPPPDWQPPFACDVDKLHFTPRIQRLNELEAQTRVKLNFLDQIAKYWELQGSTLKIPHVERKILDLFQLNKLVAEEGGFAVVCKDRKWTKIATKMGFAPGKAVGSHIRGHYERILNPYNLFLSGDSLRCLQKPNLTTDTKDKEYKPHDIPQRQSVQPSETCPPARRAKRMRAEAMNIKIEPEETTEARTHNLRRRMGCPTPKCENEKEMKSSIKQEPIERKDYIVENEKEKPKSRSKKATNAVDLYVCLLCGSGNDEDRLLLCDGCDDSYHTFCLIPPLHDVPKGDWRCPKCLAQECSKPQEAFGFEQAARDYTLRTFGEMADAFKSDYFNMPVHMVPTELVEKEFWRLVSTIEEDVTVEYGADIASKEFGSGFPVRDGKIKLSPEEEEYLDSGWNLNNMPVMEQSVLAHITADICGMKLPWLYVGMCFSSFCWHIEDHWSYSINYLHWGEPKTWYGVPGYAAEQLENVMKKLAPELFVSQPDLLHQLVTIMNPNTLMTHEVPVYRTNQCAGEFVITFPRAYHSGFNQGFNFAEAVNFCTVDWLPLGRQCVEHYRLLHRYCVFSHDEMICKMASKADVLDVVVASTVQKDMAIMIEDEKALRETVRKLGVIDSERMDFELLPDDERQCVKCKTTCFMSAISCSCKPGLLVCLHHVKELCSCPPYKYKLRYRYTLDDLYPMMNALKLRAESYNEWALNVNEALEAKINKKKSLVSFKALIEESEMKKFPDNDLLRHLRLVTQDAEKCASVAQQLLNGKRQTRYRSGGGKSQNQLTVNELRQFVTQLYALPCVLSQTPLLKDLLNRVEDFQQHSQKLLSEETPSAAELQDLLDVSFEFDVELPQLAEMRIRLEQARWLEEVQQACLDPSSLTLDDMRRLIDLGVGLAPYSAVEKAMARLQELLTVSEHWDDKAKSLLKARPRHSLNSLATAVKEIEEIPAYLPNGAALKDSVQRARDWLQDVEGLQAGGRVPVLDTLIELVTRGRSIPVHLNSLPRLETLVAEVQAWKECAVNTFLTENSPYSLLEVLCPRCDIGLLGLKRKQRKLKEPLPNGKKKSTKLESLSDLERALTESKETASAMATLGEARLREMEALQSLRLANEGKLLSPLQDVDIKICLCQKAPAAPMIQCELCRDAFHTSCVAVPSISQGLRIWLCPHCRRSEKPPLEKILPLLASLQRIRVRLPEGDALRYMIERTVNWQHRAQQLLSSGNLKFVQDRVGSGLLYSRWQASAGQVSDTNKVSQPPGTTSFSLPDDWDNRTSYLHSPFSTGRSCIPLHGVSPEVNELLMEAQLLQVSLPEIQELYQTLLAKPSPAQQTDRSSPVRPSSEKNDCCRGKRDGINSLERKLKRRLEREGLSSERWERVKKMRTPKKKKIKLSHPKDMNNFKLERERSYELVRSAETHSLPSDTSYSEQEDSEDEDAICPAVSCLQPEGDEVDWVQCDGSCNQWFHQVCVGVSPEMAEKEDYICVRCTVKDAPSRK
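qHTS format, multiple compound concentrations. Buffer 50 mM HEPES pH 7.5/0.01% Tween-20; 200 nM KDM5BΔAP final; 10 min compound preincubation; substrate-mix levels 12.5 µM peptide, 25 µM α-KG, 0.25 mM NAD⁺; 30 min RT; ΔRFU.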
* = called active by the depositor. Only a selection was taken, and hits are over-represented in it overall. Potency is read from the fitted curve at half-maximal effect.

Screening CCOc1ccc(Nc2ccc3nnc(-c4ccccc4Cl)n3n2)cc1 returned KDM5B inh inactive.
Screening CC(C)NC(=O)C1CCN(C(=O)c2cc(-c3ccccc3)nc3ccccc23)CC1 returned KDM5B inh inactive.
For FC(F)(F)c1cc(-c2ccccc2)nc(SCc2cccnc2)n1 the results were KDM5B inh inactive.
`O=C(NCc1ccc(Cl)nc1)c1ccn2nccc2c1` gave KDM5B inh inactive.
Screening COc1cccc(-c2cc(C(=O)N3CCN(c4ncccn4)CC3)c3ccccc3n2)c1 returned KDM5B inh inactive.
For O=C(CCC1CCN(S(=O)(=O)c2ccccc2)CC1)NC1CCCC1 the results were KDM5B inh inactive.
`O=C(O)COCC(=O)N[C@H]1CCN2C(=O)c3cc(-c4ccc5c(c4)OCO5)ccc3NC(=O)[C@H]12` gave KDM5B inh inactive.
Screening CCN1C(=O)C2CC3(CCN(C(=O)c4cc(C)nn4C)CC3)CN2C1=O (centres undefined) returned KDM5B inh inactive.
`COc1cccc(CNC(=O)[C@@H]2C[C@@H](O)CN2C2CCN(C(=O)c3ccncc3)CC2)c1` gave KDM5B inh inactive.
CCc1noc(CN2CCN(Cc3cc(C)no3)CC2)n1 was read as KDM5B inh inactive.
For CCOc1ccccc1C(=O)NC1CC(c2nnc(CN(C)C)n2C)C1 (centres undefined) the results were KDM5B inh inactive.
O=C(N[C@@H]1CCOC[C@H]1OCCO)c1cc(C2CC2)nc2ccccc12 was read as KDM5B inh 28µM*.
For Cc1cccc(CN2CCc3ncc(C(=O)NCCN4CCNC4=O)n3CC2)c1 the results were KDM5B inh inactive.
O=C(Cc1ccc2c(c1)CCCC2)NC1CCCC1 was read as KDM5B inh inactive.
C/C(CC1CC2=C(CC1(C)C)C(C)(C)CCC2)=N\O (centres undefined) was read as KDM5B inh inactive.
CC1Cc2ccccc2N1S(=O)(=O)c1nnc(NC(=O)c2ccccc2)s1 (centres undefined) was read as KDM5B inh inactive.
Screening Cc1cc(N2CCN(Cc3nc(C(C)C)no3)CC2)nc(C(C)C)n1 returned KDM5B inh inactive.
`CC1CCN(c2nc3c(-c4cccc(Br)c4)nnn3c3ccccc23)CC1` gave KDM5B inh inactive.
For Cc1noc(C)c1C(=O)N1CC(c2noc(C3CCCN3CC3CC3)n2)C1 (centres undefined) the results were KDM5B inh inactive.
`O=C(NCc1cccs1)C1CCN(c2nccn3nc(-c4ccc(F)cc4)cc23)CC1` gave KDM5B inh inactive.
For Cc1cccc(-n2nc(-c3c(C)nc4scc(CC(=O)N5CCCC5)n4c3=O)cc2C)c1 the results were KDM5B inh 28µM*.
`CCOc1ccc(S(=O)(=O)NCc2cccnc2)cc1NC(=O)c1ccccc1` gave KDM5B inh inactive.
O=C(CCC[C@H]1NC[C@@H]2CC1CN(Cc1ccccc1)C2)N1CCCCC1 was read as KDM5B inh inactive.
For CC[C@@H]1[C@@H](NC(=O)c2ccc(N3CCN(C)CC3)cc2)[C@@H]2CCO[C@H]12 the results were KDM5B inh inactive.
Screening COc1ccc(CNC2CCCC2)c(OC)c1OC returned KDM5B inh inactive.
Screening COC(=O)N1CCc2nc(-c3ccc(OC)cc3)nc(-c3ccccc3)c2C1 returned KDM5B inh inactive.
`COCCN1CCCCCC(O)c2cc(C(=O)NCCc3nc4ccccc4n3C)ccc21` (centres undefined) gave KDM5B inh inactive.
`CCCCc1ncc(-c2c(-c3ccccc3)ncn2CCC2CCCN2C)[nH]1` (centres undefined) gave KDM5B inh 10µM*.
COc1c(N)ccnc1-c1cccc(CN2CCOCC2)c1 was read as KDM5B inh inactive.
Screening Cc1ccccc1-c1noc(C23CC4CC(CC(C4)C2)C3)n1 returned KDM5B inh inactive.
For Cn1ccc2c(C(=O)NCc3cccnc3)nc(-c3cccnc3)cc21 the results were KDM5B inh inactive.
Screening COc1ccc(C(=O)N2C[C@@H](CO)[C@H](c3ccncc3)C2)cc1 returned KDM5B inh inactive.
Screening C[S+](=O)([O-])c1cccc(-c2ncc3c(n2)OCCN(Cc2ccccc2)C3=O)c1 returned KDM5B inh inactive.
CC(C)c1noc(-c2cccn3c(CNC(=O)c4ccco4)nnc23)n1 was read as KDM5B inh 22µM*.
For COc1cccc(N2CCN(c3ncnc4c3c(-c3ccccc3)cn4-c3ccc(F)cc3)CC2)c1 the results were KDM5B inh inactive.
Screening COc1ccccc1-c1cc(NCC2CCOCC2)c2onc(C)c2n1 returned KDM5B inh inactive.
`COc1ccc(OCC(=O)Nc2nnc(S(=O)(=O)N3CCCCCC3)s2)cc1` gave KDM5B inh inactive.
CC(C)NC(=O)c1ccc2nccn2c1 was read as KDM5B inh 141µM*.
Screening C=CCNC(=O)c1ccccc1N returned KDM5B inh inactive.
`O=C(C1CCN(c2nc3ccccc3o2)CC1)N1CCOCC1` gave KDM5B inh inactive.
Screening Cn1c(SCC(=O)Nc2ccc(F)cc2)nc2cc(-c3ccccc3)sc2c1=O returned KDM5B inh inactive.
Screening O=C(NCc1nnc2c(-c3nc(C4CC4)no3)cccn12)c1cccc2[nH]ccc12 returned KDM5B inh inactive.
Screening Cc1cccc(N2CCN(S(=O)(=O)c3c(C)nc4scc(C)n4c3=O)CC2)c1C returned KDM5B inh inactive.
COc1ccc(N(C(=O)c2ccncc2)S(=O)(=O)c2cccs2)cc1 was read as KDM5B inh inactive.
Screening COc1nccnc1NC1CCN(C(=O)c2cccs2)CC1 returned KDM5B inh 25µM*.
`COC(=O)[C@@H]1Cc2c([nH]c3ccccc23)[C@H]2C[C@@H](NCCCn3ccnc3)C[C@@H](c3ccc(F)cc3)N21` gave KDM5B inh 13µM*.
Screening COc1ccc(OC)c(-c2cc(-c3ccccc3)nc3c(C)noc23)c1 returned KDM5B inh 35µM*.
`CC(=O)N[C@@H]1C[C@H](Cn2cc(CN3CCS(=O)(=O)CC3)nn2)[C@@H](O)[C@H]1O` gave KDM5B inh inactive.
`COc1ccc(N2CCN(C(=O)c3c(C)oc4ncn(CC(C)C)c(=O)c34)CC2)cc1` gave KDM5B inh inactive.
For COc1ccc(CC(=O)N2CCc3cc(OC)c(OC)cc3C2COc2ccc(F)cc2)cc1OC (centres undefined) the results were KDM5B inh inactive.
For CCc1ccc(NC(=O)CN2C(=O)C3(SCC(=O)N3c3ccc(F)c(F)c3)c3ccccc32)cc1 (centres undefined) the results were KDM5B inh inactive.
For Cc1ccc2[nH]c(C)c(CCNC(=O)c3cc4cc(Br)ccc4oc3=O)c2c1 the results were KDM5B inh inactive.
For Cn1cc([C@@H](NC(=O)c2nc3ccccc3[nH]c2=O)C2CC(O)C2)cn1 (some centres undefined) the results were KDM5B inh 32µM*.
COc1ccc(S(=O)(=O)Oc2cc(C(=S)N3CCOCC3)ccc2OC)cc1 was read as KDM5B inh inactive.
Screening CN(C)C[C@@H]1CN(c2ncccn2)C[C@H]1NC(=O)c1ccc2cc[nH]c2c1 returned KDM5B inh 25µM*.
`COc1ccc(-c2cnc(NC(=O)Cc3ccccc3)c3c2CCO3)cn1` gave KDM5B inh inactive.
O=C(NC1CCCCCC1)c1ccc(CN2C(=O)NC3(CCS(=O)(=O)CC3)C2=O)cc1 was read as KDM5B inh inactive.
`C(=N\N=C(c1ccccc1)c1ccccc1)/c1ccccn1` gave KDM5B inh inactive.
`Cc1nc2ncccn2c1C(=O)N1CCC(=O)N(CC2CC2)C(C(C)C)C1` (centres undefined) gave KDM5B inh 28µM*.
For Cc1nc(C(=O)N2CC[C@H](NS(=O)(=O)c3cn(C)cn3)C[C@H]2C(=O)N[C@H](CC(C)C)C(N)=O)cs1 the results were KDM5B inh inactive.
For COc1cccc(CNC(=O)CN2C(=O)CSc3c2c(C)nn3-c2ccccc2)c1 the results were KDM5B inh inactive.
`COc1ccc(NC(=O)c2oc3ccccc3c2NC(=O)C2CC2)cc1OC` gave KDM5B inh inactive.

Source: PubChem BioAssay
